# Screens from PubChem.
# ALOX15 inhib: qHTS Assay for Inhibitors of 15-hLO (15-human lipoxygenase). 74,000 tested, 1.4% active. purified 15hLO-1, xylenol orange hydroperoxide absorbance. Potency, µM (titrated, usually from 57.1 µM), without a hit: at the top dose activity change, negative = inhibition, actives largely listed as inhibitors; also: nearly all actives have a fitted effect of over 55% in size
#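 Purified human 15hLO-1 (40 nM final) in 25 mM Hepes pH 7.5, 0.01% Triton X-100 was preincubated with compound 15 min at room temperature, then reacted 6 min with 50 uM arachidonic acid; hydroperoxide detected by Fe-XO, 573/405 nm absorbance ratio.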
# HSD17B inhib: qHTS Assay for Inhibitors of HSD17B4, hydroxysteroid (17-beta) dehydrogenase 4 | recombinant HSD17B10, NADH fluorescence kinetic | AID 893, 2007 | Potency, µM (series often up to 57.1 µM), for inactives: top-dose activity change, negative = inhibition, hits mostly inhibitors | 75,000 tested, 7.6% active;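 also: the protocol describes HADH2 (HSD17B10) and not the HSD17B4 of the title; nearly all actives have a fitted effect of over 70% in size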
#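 Activity followed as NADH fluorescence increase (ex 360, em 450 nm) every 30 seconds for 4 min, using final 90 uM beta-hydroxybutyryl CoA and 1 mM NAD+. Recombinant His-tagged enzyme, 20 nM, pH 9.0 Tris buffer, 15 min compound preincubation.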
# PK Bst: Pyruvate Kinase | purified pyruvate kinase, luminescence ATP production; ribose 5-phosphate activator present at AC10 | 51,000 tested, 1.2% active | Potency, µM; in the data active = potency below about 11 µM; inconclusive = mostly about 12 µM to 25 µM;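 the screen sought inhibitors and activators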;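 also: scaled between full activation by ribose 5 phosphate and full inhibition by luteolin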
# FLuc inh: qHTS Assay for Inhibitors of Firefly Luciferase; Potency, µM (doses to about 57.1 µM), for inactives: at the highest dose activity change, negative = inhibition, usual class: inhibitors; AID 411, 2009; 72,000 tested, 2.2% active; Luciferin 4-monooxygenase (Photinus pyralis), P08659; purified firefly luciferase, luminescence, 8 min; also: nearly all actives have a fitted effect of over 40% in size
#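 Firefly luciferase (PKLight detection mix) with 10 uM ATP in pH 7.2 imidazole buffer (KCl, MgCl2, Tween 20, BSA). Compounds tested across a concentration series (qHTS). Luminescence read after 8 min at ambient temperature.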
# HADH2 inhib: qHTS Assay for Inhibitors of HADH2 (Hydroxyacyl-Coenzyme A Dehydrogenase, Type II); Potency, µM (highest dose often 57.1 µM), for inactives: at the top dose activity change, negative = inhibition, usual class: inhibitors; recombinant HADH2, NADH fluorescence, beta-hydroxybutyryl-CoA; 3-hydroxyacyl-CoA dehydrogenase type-2 (Homo sapiens), Q99714; 73,000 tested, 3.4% active; also: nearly all actives have a fitted effect of over 60% in size
# Target sequence (Q99714 whole entry, looked up, one chain of several): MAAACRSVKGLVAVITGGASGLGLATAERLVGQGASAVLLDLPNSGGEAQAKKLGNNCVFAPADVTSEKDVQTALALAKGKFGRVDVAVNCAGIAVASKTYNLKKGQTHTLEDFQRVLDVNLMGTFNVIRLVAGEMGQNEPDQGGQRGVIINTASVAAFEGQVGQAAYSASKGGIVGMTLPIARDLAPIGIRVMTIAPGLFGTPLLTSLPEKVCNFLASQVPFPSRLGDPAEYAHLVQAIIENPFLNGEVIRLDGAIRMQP
#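 20 nM HADH2 + cpd, 15 min RT; add 1 mM NAD+/90 uM beta-hydroxybutyryl-CoA; kinetic fluorescence 360/450 nm, 4 min. Tris-HCl pH 9.0, 0.01% Tween-20.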
# ERK AVP inh: qHTS Assay for Inhibitors of the ERK Signaling Pathway using a Homogeneous Screening Assay | HEK293-V1b, vasopressin-stimulated pERK AlphaScreen | Potency, µM (highest dose often 57.5 µM), for inactives: at the top dose activity, negative = inhibition, hits mostly inhibitors | 72,000 tested, 0.99% active | AID 995, 2007; also: nearly all actives have a fitted effect of over 55% in size
#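 V1b-HEK293 cells; cpd 30 min 37C; 25 nM vasopressin 5 min; lyse 10 min; AlphaScreen beads 5 hr RT. Normalized to DMSO basal and 25 nM vasopressin; AC50 by Hill fit.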
# The depositor's hits bear a star; i = inactive; ? = inconclusive; nt = no result given; [ ] = dose if it differs, or a comment. Only some compounds are listed: those with a hit (about 11% of all), similar ones and a draw of the others. Unless noted, calls follow the shape of the dose curve; as a rule, active = well fitted curve in the direction sought with a large enough effect; inconclusive = small, poorly fitted or top-dose-only effect, or another doubt; inactive = no such curve, though single readings can be large; an effect the other way counts as inactive or inconclusive. Unless noted, % is scaled to controls: 0 for no effect and ±100 for the full control effect; potency is read from the fitted curve at half-maximal effect.
SMILES,ALOX15 inhib,HSD17B inhib,PK Bst,FLuc inh,HADH2 inhib,ERK AVP inh
CC(C)[C@@H](CC(=O)N[C@@H]1CCCC[C@H]1C(=O)N[C@H](CC(=O)N[C@@H](CCC(=O)O)CC(=O)O)Cc1c[nH]c2ccccc12)NC(=O)C[C@H](CO)NC(=O)[C@@H]1CNCC[C@H]1N,nt,nt,nt,nt,3%,nt
Clc1ccc(CSc2ncn[nH]2)cc1,3%,2%,nt,-1%,-7%,-18%
COc1ccc(NC(=O)C2CCCN(S(=O)(=O)c3ccc(C)cc3)C2)cc1OC (configuration not stated),-6%,7%,5.4*,3%,14%,?
O=C(O)CCC(=O)OC[C@@H](NC(=O)C(Cl)Cl)C(O)c1ccc([N+](=O)[O-])cc1 (some centres not stated),-3%,3%,nt,nt,nt,10%
CS(=O)(=O)N1CCC2(CCCN(Cc3ccccc3)C2)CC1,-1%,6%,nt,0%[11.4 µM],0%,2%
Cc1n[nH]c(C)c1S(=O)(=O)N1CCN(c2ccccn2)CC1,3%,25µM*,>57,1%,3%,2%
COc1ccccc1NC(=O)c1cc(C(=O)O)ccc1C(=O)O,-6%,-5%,>57,4%,-1%,4%
Cc1ncoc1C(=O)Nc1nccs1,6%,-1%,>57,-1%,-3%,-3%
Cc1ccc2nsnc2c1N(S(C)(=O)=O)S(C)(=O)=O,-4%,25µM*,>57,0%,-4%,?
COC(=O)c1[nH]c2cccc(C)c2c1NC(=O)CN1CCN(c2ccccc2OC)CC1,4%,?,>57,5%,-5%,-12%
CCc1cc2c(=O)c(-c3nc4ccccc4n3C)coc2c(CN2CCN(C)CC2)c1O,14%,32µM*,>57,1%,2%,-6%
CC1CC1C(=O)OCc1cc(=O)n2cc(Br)ccc2n1 (configuration not stated),7%,-15%,i,-27%,-1%,27%
CCCc1cc(COC)c(C#N)c(=O)[nH]1,9%[11.4 µM],4µM*,nt,0%[11.4 µM],-20%[11.4 µM],5%[11.5 µM]
CN(Cc1ccco1)c1ncnc2ccc(-c3cccc(NS(C)(=O)=O)c3)cc12,-5%,-8%,nt,-1%[2.29 µM],4%,?
CCOc1ccc(CNc2ccc3c(c2)nc(C)n3C)cc1,13%,32µM*,nt,-15%,-3%,-10%
COC(=O)CSc1nc(-c2ccccc2)cc(-c2ccco2)c1C#N,?,20µM*,nt,-4%,-8%,-10%
c1cncc(C2Nc3ccccc3-c3nc4ccccc4n32)c1 (configuration not stated),2%,25µM*,nt,-23%,32µM*,-4%
COc1ccc(NC(=O)N2CC[C@@]3(CCCN(S(C)(=O)=O)C3)C2)cc1,-1%,-1%,nt,0%[11.4 µM],-7%,30%
COc1ccc(-n2nc3cc(C)c(NC(=O)C(C)C)cc3n2)cc1,-13%,4µM*,>57,?,19%,26%
COc1ccc(C2CC(=O)c3c(O)cc(O)cc3O2)cc1O (configuration not stated),-1%,-7%,nt,nt,nt,-1%
CCOCCCn1c(=NC(=O)c2cccnc2)c(C(=O)OCC)cc2c(=O)n3ccccc3nc21,-14%,25µM*,>57,1%,16µM*,?
NC(=O)c1ncn([C@@H]2O[C@@H](CO)[C@@H](O)[C@H]2O)c1O,7%,-12%,nt,-2%,15%,0%
O=C1OCCC1Sc1nnc(-c2ccc(Br)cc2)o1 (configuration not stated),7%,14%,nt,16µM*,20%,?
O=C1CC(c2ccco2)CC2=C1C(c1ccccc1)n1nc(C(F)(F)F)nc1N2 (configuration not stated),-27%,32µM*,>57,-1%,?,7%
O=S(=O)(c1ccc2nc(-c3ccco3)c(-c3ccco3)nc2c1)N1CCOCC1,2.5µM*,7.9µM*,>57,-6%,?,?
CCC(C)NC(=O)CSC1=Nc2ccccc2C2=NC(CC(=O)NCc3ccc(F)cc3)C(=O)N12 (configuration not stated),2%,32µM*,>57,-1%,20µM*,23%
N#Cc1c(N)oc(-c2ccco2)c1-c1ccco1,25µM*,?,>57,0%,-6%,-1%
